Measured values taken from the supplement of paper PMC12636033.
± gives the standard deviation of the averaged measurements. In all, about 33,000 sequences were measured (“E-score (rank enrichment, -0.5 to 0.5)”: median about -0.0043, highest 2% from about 0.24 on). Shown is part of a subset that was picked to be rich in the highest values.

The sequences below were run on 2Sp-muMax20 (muMax20 with two 2,6-bis(methyl)pyridine Cys staples) (assay: PBM 8-mer E-score (E-score (rank enrichment, -0.5 to 0.5)); higher = stronger preferential binding).
Procedure: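 Protein binding microarray (universal PBM chip covering all 10-mers in fixed probe flanks) with chemically synthesized human Max(13-93) bHLH-LZ analogs (not full-length Max) bearing noncanonical residues (hArg, Tha, Aib, Nle at 65) and aromatic Cys staples. Read-out per 8-mer (and its reverse complement): E-score (rank-based enrichment, -0.5 to 0.5) and Z-score of median probe intensity.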
In the case of CTATCTTC, the “PBM 8-mer E-score” value is reported as 0.0745 ± 0.024.
CAATATGC was tested, and the “PBM 8-mer E-score” value was 0.128 ± 0.021.
With AATCAGCG the “PBM 8-mer E-score” value was -0.0281 ± 0.1.
With ATATACTC the “PBM 8-mer E-score” value was 0.0166 ± 0.11.
In the case of CGAATCAG, the “PBM 8-mer E-score” value is reported as -0.0839 ± 0.076.
With CGCATGCA the “PBM 8-mer E-score” value was 0.161 ± 0.026.
CACACTAA was tested, and the “PBM 8-mer E-score” value was 0.172 ± 0.041.
GTTAATGA was tested, and the “PBM 8-mer E-score” value was 0.181 ± 0.1.
With AAAGTTTA the “PBM 8-mer E-score” value was 0.206 ± 0.054.
In the case of ATATCTTA, the “PBM 8-mer E-score” value is reported as 0.19 ± 0.0044.
ATAATTTA was tested, and the “PBM 8-mer E-score” value was 0.284 ± 0.12.
For TATATTAA, the “PBM 8-mer E-score” value was 0.211 ± 0.059.
With ATATGTAA the “PBM 8-mer E-score” value was 0.0958 ± 0.035.
For ACACGCGT, the “PBM 8-mer E-score” value was 0.272 ± 0.021.
For CAACTCGA, the “PBM 8-mer E-score” value was -0.0837 ± 0.0059.
CTCCCCAA was tested, and the “PBM 8-mer E-score” value was 0.309 ± 0.0081.
With AACGACTA the “PBM 8-mer E-score” value was 0.0385 ± 0.073.
AACAATAA was tested, and the “PBM 8-mer E-score” value was 0.134 ± 0.036.
With ATACTAGC the “PBM 8-mer E-score” value was 0.117 ± 0.075.
With ACCAATAC the “PBM 8-mer E-score” value was 0.139 ± 0.021.
With GCGGCGTA the “PBM 8-mer E-score” value was 0.0259 ± 0.057.
In the case of GATCACAC, the “PBM 8-mer E-score” value is reported as 0.153 ± 0.019.
In the case of ACATCGAG, the “PBM 8-mer E-score” value is reported as 0.0846 ± 0.046.
For ATAAATAC, the “PBM 8-mer E-score” value was 0.264 ± 0.019.
With CATACTAG the “PBM 8-mer E-score” value was 0.243 ± 0.0018.
In the case of CGCGTGCC, the “PBM 8-mer E-score” value is reported as 0.0851 ± 0.061.
GATGCAGC was tested, and the “PBM 8-mer E-score” value was 0.0324 ± 0.041.
With ATTTAAAC the “PBM 8-mer E-score” value was 0.329 ± 0.047.
With TCCAGTAA the “PBM 8-mer E-score” value was 0.071 ± 0.076.
With GTGATGTA the “PBM 8-mer E-score” value was 0.268 ± 0.018.
For CTGTATAA, the “PBM 8-mer E-score” value was 0.19 ± 0.035.
For AGCGGATC, the “PBM 8-mer E-score” value was -0.0391 ± 0.022.
For GCAAATAC, the “PBM 8-mer E-score” value was 0.0657 ± 0.013.
TATATAAA was tested, and the “PBM 8-mer E-score” value was 0.275 ± 0.019.
For AAGACCCA, the “PBM 8-mer E-score” value was 0.0969 ± 0.13.
In the case of ACCACCCG, the “PBM 8-mer E-score” value is reported as -0.146 ± 0.077.
In the case of AGGTATCG, the “PBM 8-mer E-score” value is reported as -0.0734 ± 0.073.
For GCTATATA, the “PBM 8-mer E-score” value was 0.149 ± 0.013.
For AATAAAAT, the “PBM 8-mer E-score” value was 0.103 ± 0.12.
ATAATCAG was tested, and the “PBM 8-mer E-score” value was 0.304 ± 0.005.
For CATGCACG, the “PBM 8-mer E-score” value was 0.0888 ± 0.024.
CTATTTCC was tested, and the “PBM 8-mer E-score” value was 0.26 ± 0.051.
With CTGGGGAA the “PBM 8-mer E-score” value was -0.125 ± 0.026.
With CATAATAC the “PBM 8-mer E-score” value was 0.249 ± 0.028.
In the case of ATTAATAG, the “PBM 8-mer E-score” value is reported as 0.197 ± 0.079.
With CGGGACCG the “PBM 8-mer E-score” value was -0.357 ± 0.032.
With AGACTCAA the “PBM 8-mer E-score” value was -0.111 ± 0.022.
For ACACATAA, the “PBM 8-mer E-score” value was 0.24 ± 0.037.
CCCTCCCC was tested, and the “PBM 8-mer E-score” value was 0.142 ± 0.11.
For ACTGAACG, the “PBM 8-mer E-score” value was -0.181 ± 0.086.
With CCACACAC the “PBM 8-mer E-score” value was 0.0649 ± 0.082.
With AAATGCTG the “PBM 8-mer E-score” value was 0.0946 ± 0.018.
With GTGCAGTA the “PBM 8-mer E-score” value was 0.106 ± 0.039.
ATACAGTG was tested, and the “PBM 8-mer E-score” value was 0.248 ± 0.065.
For ACGTGACC, the “PBM 8-mer E-score” value was 0.149 ± 0.063.
CAAGCGCC was tested, and the “PBM 8-mer E-score” value was -0.113 ± 0.064.
In the case of ATGATATG, the “PBM 8-mer E-score” value is reported as 0.199 ± 0.075.
With ACCCCTCA the “PBM 8-mer E-score” value was 0.158 ± 0.055.
GCTAAGTA was tested, and the “PBM 8-mer E-score” value was 0.034 ± 0.091.
ATATTAAC was tested, and the “PBM 8-mer E-score” value was 0.182 ± 0.0085.
TGTTAGAA was tested, and the “PBM 8-mer E-score” value was 0.125 ± 0.12.
For ACCCACCC, the “PBM 8-mer E-score” value was 0.424 ± 0.043.
With ATCACGCA the “PBM 8-mer E-score” value was 0.00557 ± 0.0074.
In the case of GCTTACGA, the “PBM 8-mer E-score” value is reported as 0.0276 ± 0.057.
AATATAAC was tested, and the “PBM 8-mer E-score” value was 0.203 ± 0.11.
TTAATTAA was tested, and the “PBM 8-mer E-score” value was 0.303 ± 0.081.
TAGGATCA was tested, and the “PBM 8-mer E-score” value was -0.0923 ± 0.052.
In the case of CATATAGA, the “PBM 8-mer E-score” value is reported as 0.182 ± 0.038.
With ATACATTC the “PBM 8-mer E-score” value was 0.2884 ± 0.0017.
GGCAACGA was tested, and the “PBM 8-mer E-score” value was -0.123 ± 0.0029.
For ATTAATGC, the “PBM 8-mer E-score” value was 0.14 ± 0.0056.
In the case of ACCGGCAT, the “PBM 8-mer E-score” value is reported as -0.121 ± 0.029.
In the case of GCTGAGAC, the “PBM 8-mer E-score” value is reported as -0.0936 ± 0.027.
CCTTATTC was tested, and the “PBM 8-mer E-score” value was -0.0629 ± 0.052.
ATTAATCA was tested, and the “PBM 8-mer E-score” value was 0.259 ± 0.059.
With AACTTGTA the “PBM 8-mer E-score” value was 0.0176 ± 0.02.
In the case of ACAATACT, the “PBM 8-mer E-score” value is reported as 0.204 ± 0.069.
GCGCATCA was tested, and the “PBM 8-mer E-score” value was 0.0862 ± 0.011.
In the case of GTAACATA, the “PBM 8-mer E-score” value is reported as 0.177 ± 0.016.
With GCGAAGGA the “PBM 8-mer E-score” value was -0.1 ± 0.011.
CACGCTCA was tested, and the “PBM 8-mer E-score” value was 0.0559 ± 0.045.
In the case of AATAGTAG, the “PBM 8-mer E-score” value is reported as 0.0793 ± 0.083.
For AATATATA, the “PBM 8-mer E-score” value was 0.186 ± 0.0061.
For ATATGGGA, the “PBM 8-mer E-score” value was 0.136 ± 0.11.
With GAACGAAC the “PBM 8-mer E-score” value was -0.022 ± 0.033.
In the case of AAATGTAG, the “PBM 8-mer E-score” value is reported as 0.134 ± 0.1.
With AACCGGAA the “PBM 8-mer E-score” value was -0.0983 ± 0.0079.
In the case of GCGGCCAC, the “PBM 8-mer E-score” value is reported as -0.292 ± 0.061.
In the case of CATATATG, the “PBM 8-mer E-score” value is reported as 0.308 ± 0.036.
For AATGAATG, the “PBM 8-mer E-score” value was 0.24 ± 0.098.
With CATAATGA the “PBM 8-mer E-score” value was 0.1647 ± 0.0015.
ATCATGAG was tested, and the “PBM 8-mer E-score” value was 0.0344 ± 0.13.
In the case of CATGCTTC, the “PBM 8-mer E-score” value is reported as 0.244 ± 0.013.
CTTCGAGA was tested, and the “PBM 8-mer E-score” value was -0.0158 ± 0.028.
In the case of CCGAAACG, the “PBM 8-mer E-score” value is reported as -0.122 ± 0.032.
With CCACGTGA the “PBM 8-mer E-score” value was 0.358 ± 0.053.
With TCCGATAA the “PBM 8-mer E-score” value was -0.23 ± 0.14.
CACAAGGG was tested, and the “PBM 8-mer E-score” value was -0.0596 ± 0.022.
ACGGGGCT was tested, and the “PBM 8-mer E-score” value was -0.148 ± 0.019.
AGCGCGTC was tested, and the “PBM 8-mer E-score” value was -0.117 ± 0.097.
For ACGGCTAA, the “PBM 8-mer E-score” value was -0.0509 ± 0.014.
With GATCATGA the “PBM 8-mer E-score” value was 0.139 ± 0.016.
In the case of TACGTAAA, the “PBM 8-mer E-score” value is reported as 0.183 ± 0.046.
In the case of GACGCGGC, the “PBM 8-mer E-score” value is reported as -0.08 ± 0.03.
For AATCACAC, the “PBM 8-mer E-score” value was 0.236 ± 0.041.
In the case of CTGCTCGC, the “PBM 8-mer E-score” value is reported as -0.104 ± 0.0046.
With CGCCCCCA the “PBM 8-mer E-score” value was -0.198 ± 0.069.
For ATAACATC, the “PBM 8-mer E-score” value was 0.236 ± 0.034.
CATTCGCA was tested, and the “PBM 8-mer E-score” value was 0.0276 ± 0.0019.
CAAAAGTG was tested, and the “PBM 8-mer E-score” value was 0.11 ± 0.016.
ACCGCGTA was tested, and the “PBM 8-mer E-score” value was -0.0143 ± 0.044.
GATTATAA was tested, and the “PBM 8-mer E-score” value was 0.154 ± 0.034.
